Read-out in assay [1]: TIMP metallopeptidase inhibitor 1 (TIMP1), TIMP1 (gene 7076)
Nature of the assay: BSK_hDFCGF_TIMP1: BioMAP Diversity Plus: hDFCGF Assay for TIMP metallopeptidase inhibitor 1 (TIMP1) Biomarker Activity (AID 2283062). The settings on record: primary human foreskin fibroblasts; actives raise or lower the signal. A digest of the protocol: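 Primary human foreskin fibroblasts in the hDFCGF system were dosed with compound for 24 h, then TIMP-1 was measured by ELISA. Activity was fitted bidirectionally relative to DMSO control; parallel SRB staining assessed cytotoxicity.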

Read-out in assay [2]: Monokine induced gamma interferon (MIG), CXCL9 (gene 4283)
Nature of the assay: BSK_hDFCGF_MIG: BioMAP Diversity Plus: hDFCGF Assay for Monokine induced gamma interferon (MIG) Biomarker Activity (AID 2283063). The settings on record: primary human foreskin fibroblasts; actives raise or lower the signal. A digest of the protocol:
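ELISA read-out of MIG from primary human dermal fibroblasts 24 h post-dosing. Gain or loss of signal fitted bidirectionally, DMSO as baseline.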

Read-out in assay [3]: Matrix Metallopeptidase 1 (MMP1), MMP1 (gene 4312)
Nature of the assay: BSK_hDFCGF_MMP1: BioMAP Diversity Plus: hDFCGF Assay for Matrix Metallopeptidase 1 (MMP1) Biomarker Activity (AID 2283064). The conditions noted are these: primary human foreskin fibroblasts; actives raise or lower the signal. The method, boiled down:
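hDFCGF primary fibroblasts (human foreskin); chemical added; 24 h; MMP1 by ELISA; bidirectional fit vs DMSO.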

Read-out in assay [4]: Vascular cell adhesion molecule 1 (VCAM1), VCAM1 (gene 7412)
In words: BSK_hDFCGF_VCAM1: BioMAP Diversity Plus: hDFCGF Assay for Vascular cell adhesion molecule 1 (VCAM1) Biomarker Activity (AID 2283065).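 On AC50: VCAM-1 protein level quantified by ELISA after 24 h chemical exposure.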 The conditions noted are these: primary human foreskin fibroblasts; actives raise or lower the signal. The method, boiled down:
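Primary human foreskin fibroblasts (hDFCGF system) were dosed with chemical and VCAM-1 was measured by ELISA 24 h later. Bidirectional curve fitting used DMSO as negative control and activity baseline.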

Read-out in assay [5]: Plasminogen activator inhibitor-1 (PAI1), SERPINE1 (gene 5054)
Nature of the assay: BSK_hDFCGF_PAI1: BioMAP Diversity Plus: hDFCGF Assay for Plasminogen activator inhibitor-1 (PAI1) Biomarker Activity (AID 2283066). The settings on record: primary human foreskin fibroblasts; actives raise or lower the signal. A digest of the protocol:
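PAI-1 levels, determined by ELISA, served as the endpoint in human foreskin fibroblast cultures exposed to compound for 24 h, with DMSO as baseline.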

Read-out in assay [6]: Intercellular Adhesion Molecule 1 (ICAM1), ICAM1 (gene 3383)
In words: BSK_KF3CT_ICAM1: BioMAP Diversity Plus: KF3CT Assay for Intercellular Adhesion Molecule 1 (ICAM1) Biomarker Activity (AID 2283067). The conditions noted are these: primary human keratinocytes with fibroblasts; actives raise or lower the signal. The method, boiled down:
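Human keratinocyte plus foreskin fibroblast primary co-culture was exposed to chemical for 24 h. ICAM-1 was then quantified by ELISA, and the data were fit bidirectionally against DMSO as the negative control and baseline.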

Read-out in assay [7]: Interferon-gamma inducible Protein 10 (IP10), CXCL10 (gene 3627)
In words: BSK_KF3CT_IP10: BioMAP Diversity Plus: KF3CT Assay for Interferon-gamma inducible Protein 10 (IP10) Biomarker Activity (AID 2283068). The conditions noted are these: primary human keratinocytes with fibroblasts; actives raise or lower the signal. A digest of the protocol:
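ELISA read-out of IP-10 after 24 h chemical dosing of human skin primary co-culture (keratinocytes, foreskin fibroblasts). Gain or loss of signal relative to DMSO, bidirectional curve fit.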

Assay [8] can be described thus: BSK_KF3CT_SRB: Viability Assessment in the BioMAP Diversity Plus: KF3CT Assay (AID 2283069).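 Further: total protein by sulforhodamine B staining as a cytotoxicity measure; read 24 h after compound addition; fitted for both signal gain and loss against DMSO baseline.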 The conditions noted are these: primary human keratinocytes with fibroblasts. A digest of the protocol: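 Keratinocytes co-cultured with foreskin fibroblasts (human primary); chemical added, 24 h; fix 10% TCA, stain 0.1% SRB, A560. Bidirectional fit vs DMSO.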
Read-out in assay [9]: Interleukin-1 alpha (IL1a), IL1A (gene 3552)
In words: BSK_KF3CT_IL1a: BioMAP Diversity Plus: KF3CT Assay for Interleukin-1 alpha (IL1a) Biomarker Activity (AID 2283070). The settings on record: primary human keratinocytes with fibroblasts; actives raise or lower the signal. The method, boiled down: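 Chemicals were dosed onto co-cultured human keratinocytes and foreskin fibroblasts, IL-1a was quantified by ELISA at 24 h, and activity was fitted in both directions relative to DMSO controls.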

Read-out in assay [10]: TIMP metallopeptidase inhibitor 2 (TIMP2), TIMP2 (gene 7077)
In words: BSK_KF3CT_TIMP2: BioMAP Diversity Plus: KF3CT Assay for TIMP metallopeptidase inhibitor 2 (TIMP2) Biomarker Activity (AID 2283071). The settings on record: primary human keratinocytes with fibroblasts; actives raise or lower the signal. The method, boiled down:
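Keratinocyte–fibroblast co-culture, 24 h exposure; TIMP-2 ELISA, DMSO-normalised bidirectional fit. Parallel SRB (0.1%, TCA-fixed, 560 nm) total-protein staining gauges cytotoxicity.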

Read-out in assay [11]: Transforming growth factor beta 1 (TGFb1), TGFB1 (gene 7040)
Nature of the assay: BSK_KF3CT_TGFb1: BioMAP Diversity Plus: KF3CT Assay for Transforming growth factor beta 1 (TGFb1) Biomarker Activity (AID 2283072). The settings on record: primary human keratinocytes with fibroblasts; actives raise or lower the signal. A digest of the protocol:
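Signal changes in either direction, relative to DMSO, define activity here. TGF-b1 is read by ELISA from a human keratinocyte-fibroblast co-culture 24 h post-dose.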

Read-out in assay [12]: C-C motif chemokine 2 (Homo sapiens) (UniProt P13500)
In words: BSK_KF3CT_MCP1: BioMAP Diversity Plus: KF3CT Assay for Monocyte Chemoattractant Protein 1 (MCP1/CCL2) Biomarker Activity (AID 2283073). The settings on record: primary human keratinocytes with fibroblasts; actives raise or lower the signal. The method, boiled down: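 Human keratinocyte plus foreskin fibroblast primary co-culture exposed to chemical for 24 h. MCP-1 levels measured by ELISA. Bidirectional curve fitting relative to DMSO negative control as baseline.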

Read-out in assay [13]: Matrix Metallopeptidase 9 (MMP9), MMP9 (gene 4318)
In words: BSK_KF3CT_MMP9: BioMAP Diversity Plus: KF3CT Assay for Matrix Metallopeptidase 9 (MMP9) Biomarker Activity (AID 2283074).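 On AC50: MMP9 protein level quantified by ELISA in the co-culture.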 The conditions noted are these: primary human keratinocytes with fibroblasts; actives raise or lower the signal. The method, boiled down:
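Human keratinocyte/foreskin fibroblast co-culture; compound added; 24 h; MMP-9 by ELISA; bidirectional fit vs DMSO baseline.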

Read-out in assay [14]: urokinase plasminogen activator (uPA), PLAU (gene 5328)
Nature of the assay: BSK_KF3CT_uPA: BioMAP Diversity Plus: KF3CT Assay for urokinase plasminogen activator (uPA) Biomarker Activity (AID 2283075). The conditions noted are these: primary human keratinocytes with fibroblasts; actives raise or lower the signal. A digest of the protocol: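 ELISA readout of uPA, analyzed for signal gain or loss relative to DMSO, from a human primary keratinocyte–foreskin fibroblast co-culture measured 24 h after chemical treatment.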

Read-out in a further assay: CD40, CD40 (gene 958)
Nature of the assay: BSK_LPS_CD40: BioMAP Diversity Plus: LPS Assay for CD40 Biomarker Activity (AID 2283076). The settings on record: primary human HUVEC with PBMC; actives raise or lower the signal. A digest of the protocol:
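Primary human umbilical vein endothelial cells co-cultured with peripheral blood mononuclear cells, LPS-stimulated, were dosed with chemical and read 24 h later. CD40 levels were measured by ELISA and fitted bidirectionally against DMSO as negative control and baseline.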

Read-out in assay [15]: E-selectin (Homo sapiens) (UniProt P16581)
Nature of the assay: BSK_LPS_Eselectin: BioMAP Diversity Plus: LPS Assay for Eselectin Biomarker Activity (AID 2283077). The conditions noted are these: primary human HUVEC with PBMC; actives raise or lower the signal. A digest of the protocol: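 Human umbilical vein endothelial cells co-cultured with peripheral blood mononuclear cells under LPS stimulation; E-selectin measured by ELISA 24 h after chemical dosing. Activity fitted bidirectionally against DMSO as negative control and baseline.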

Read-out in assay [16]: Interleukin-8 (IL8), CXCL8 (gene 3576)
In words: BSK_LPS_IL8: BioMAP Diversity Plus: LPS Assay for Interleukin-8 (IL8) Biomarker Activity (AID 2283078). The conditions noted are these: primary human HUVEC with PBMC; actives raise or lower the signal. A digest of the protocol: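 Human umbilical vein endothelial cells co-cultured with PBMC were stimulated with LPS; IL-8 levels were measured by ELISA 24 h after chemical dosing. Activity was fitted bidirectionally against DMSO as negative control and baseline.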

Assay [17] is described as follows: BSK_LPS_SRB: Viability Assessment in the BioMAP Diversity Plus: LPS Assay (AID 2283079).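 Further: total protein by sulforhodamine B absorbance as a cytotoxicity measure; measured one day after compound addition; fitted in both directions against DMSO so loss or gain of signal counts.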 The conditions noted are these: primary human HUVEC with PBMC. The method, boiled down: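 Human umbilical vein endothelial cells co-cultured with PBMC (LPS system) were dosed for 24 h. Total protein was stained with 0.1% sulforhodamine B after 10% TCA fixation, read at 560 nm, and fitted bidirectionally against DMSO baseline.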

Read-out in assay [18]: Interleukin-1 alpha (IL1a), IL1A (gene 3552)
Nature of the assay: BSK_LPS_IL1a: BioMAP Diversity Plus: LPS Assay for Interleukin-1 alpha (IL1a) Biomarker Activity (AID 2283080). The conditions noted are these: primary human HUVEC with PBMC; actives raise or lower the signal. The method, boiled down: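 Human umbilical vein endothelial cells co-cultured with peripheral blood mononuclear cells were LPS-stimulated and exposed to test chemicals for 24 h. IL-1 alpha was quantified by ELISA, with bidirectional curve fitting against DMSO as the negative control and baseline.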

Read-out in assay [19]: Monocyte Chemoattractant Protein-1 (MCP1), CCL2 (gene 6347)
Nature of the assay: BSK_LPS_MCP1: BioMAP Diversity Plus: LPS Assay for Monocyte Chemoattractant Protein-1 (MCP1) Biomarker Activity (AID 2283081).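 On AC50: co-culture stimulated with LPS; secreted MCP-1 protein quantified by ELISA in culture supernatant.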 The settings on record: primary human HUVEC with PBMC; actives raise or lower the signal. The method, boiled down: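 HUVEC plus PBMC co-culture (human primary cells, LPS system) exposed to test chemical for 24 h; MCP-1 measured by ELISA. Bidirectional curve fitting against DMSO baseline; parallel SRB total-protein staining flags overt cytotoxicity.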

Calls of active or inactive are those of the source. How the source made its calls: active means hit-call score of the fitted dose curve at least 0.9, where 1 is the maximum; inactive means score below 0.9.

One may read the AC50 as the midpoint of the concentration-response curve, whichever way the signal moves.

E-selectin (Homo sapiens), sequence (P16581 whole entry, looked up): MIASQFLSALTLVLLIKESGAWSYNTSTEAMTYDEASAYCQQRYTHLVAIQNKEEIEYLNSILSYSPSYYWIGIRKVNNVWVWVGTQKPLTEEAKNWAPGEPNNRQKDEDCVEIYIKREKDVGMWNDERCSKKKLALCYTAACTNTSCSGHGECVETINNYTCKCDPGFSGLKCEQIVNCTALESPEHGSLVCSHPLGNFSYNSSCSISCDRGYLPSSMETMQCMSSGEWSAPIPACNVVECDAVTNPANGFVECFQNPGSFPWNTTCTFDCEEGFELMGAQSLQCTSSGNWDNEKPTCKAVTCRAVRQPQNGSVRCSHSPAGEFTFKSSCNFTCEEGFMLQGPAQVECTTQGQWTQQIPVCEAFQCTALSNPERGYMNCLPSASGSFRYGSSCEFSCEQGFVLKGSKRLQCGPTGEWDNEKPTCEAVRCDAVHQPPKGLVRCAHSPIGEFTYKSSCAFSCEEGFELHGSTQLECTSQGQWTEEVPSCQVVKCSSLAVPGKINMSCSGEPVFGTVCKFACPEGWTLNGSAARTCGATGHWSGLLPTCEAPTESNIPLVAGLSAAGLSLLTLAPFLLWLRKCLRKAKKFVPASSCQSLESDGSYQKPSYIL

`Cc1ncc(CO)c(CO)c1O`: the result in [1], in assay [2], in assay [3], in [4], in [5] and in assay [6] was inactive. The outcome in assay [7], in assay [8], in [9], in [10], in assay [11] and in [12] was inactive. In addition, the outcome in assay [13] is “inactive”; in assay [14] it was “inactive”; in the assay with CD40, CD40 (gene 958), “inactive”; in assay [15], “inactive”; in [16], “inactive”; in assay [17] it was “inactive”. For the same compound, the outcome in assay [18] and in [19] was inactive.

Turning to `CC(O)CC(C)(C)O` (centres undefined), the outcome in assay [1], in assay [2], in assay [3], in assay [4], in [5] and in assay [6] was inactive. Also, the outcome in [7], in [8], in assay [9], in [10], in [11] and in assay [12] was inactive. Further, the outcome is “inactive” in assay [13]; “inactive” in assay [14]; “inactive” in the assay with CD40, CD40 (gene 958); “inactive” in assay [15]; “inactive” in assay [16]; “inactive” in assay [17]. Also, the outcome in [19] was inactive.

Consider `O=C(Nc1ccc(Cl)cc1)Nc1ccc(Cl)c(Cl)c1`, for which the result in [1], in assay [6], in assay [7], in assay [8], in assay [9] and in [10] was inactive. For the same compound, the outcome in [11], in assay [12] and in [14] was inactive. Further, the AC50 in assay [2] was 148 nM (active); in [3], 242 nM (active); in [4] it was 470 nM (active); in assay [5] it was 700 nM (active); in assay [13], 1490 nM (active); in the assay with CD40, CD40 (gene 958) it was 2420 nM (active). For the same compound, the AC50 is 2150 nM (active) in assay [15]; 1740 nM (active) in assay [16]; 2030 nM (active) in [17]; 3860 nM (active) in [18]; 3510 nM (active) in [19].

The values above are taken from PubChem BioAssay (EPA / NIEHS).
